PubChem BioAssay AID1117359 (Southern Research Institute, 2015)
Screen size: about 1,500 compounds; about 460 (31%) were called active.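 Rule for the calls: active = viability at or below 80% at any tested concentration, marking the compound as toxic; inactive = the rest.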 Not all results are given here. Measured potencies and affinities stand elsewhere.

assay: THP-1 cell cytotoxicity, dose response, cytotoxicity control for Vif-APOBEC3G degradation inhibitor project, THP-1 cells (AID 1117359); conditions: THP-1 viability, CellTiter-Glo luminescence, 72 h; series mostly up to 40 µM; viability: at the top concentration

| SMILES | viability |
| --- | --- |
| O=c1oc2c(O)c(O)cc3c(=O)oc4c(O)c(O)cc1c4c23 | 81.6% (inactive) |
| CN(Cc1ccccc1)C(=O)C1CCCN1S(=O)(=O)c1ccc2c(c1)n(C)c(=O)c(=O)n2C (stereo not given) | 104% (inactive) |
| CC1(C)Cc2nc3sc(C(=O)O)c(N)c3cc2CS1 | 85.6% (inactive) |
| O=c1cc2oc3cc(O)c(O)cc3c(-c3ccccc3O)c-2cc1O | 84.8% (inactive) |
| COCCn1c(SCC(=O)Nc2cc(C)on2)nc2cc(Cl)ccc2c1=O | 95.7% (inactive) |
| CCCCS(=O)(=O)N1CCCC(C(=O)N2CCOCC2)C1 (stereo not given) | 91.6% (inactive) |
| COc1ccc(NS(=O)(=O)c2cccc(C(=O)NNC(=O)c3cccn3C)c2)cc1 | 96.1% (inactive) |
| COc1ccc(S(=O)(=O)NNC(=O)c2sccc2-n2cccc2)cc1 | 93.2% (inactive) |
| Cc1ccc(C(=O)O)cc1-c1ccc(/C=C2/NC(=O)N(c3ccccc3)C2=O)o1 | 104% (inactive) |
| COC(=O)C1C(O)=C(C=Nc2ccc(N)cc2)C(=O)CC1(C)C (stereo not given) | 86.8% (inactive) |
| COc1ccc(/C(O)=C2/C(=O)C(=O)N(c3ccccn3)C2c2ccc(F)cc2)cc1 (stereo not given) | 88.5% (inactive) |
| Cc1cc(O)c(C(C)C)cc1N=Cc1ccc([N+](=O)[O-])cc1 | 86% (inactive) |
| COC(=O)C1=C(O)/C(=C/c2cccc(OC)c2O)N=C1C | 119% (inactive) |
| O=[N+]([O-])/C(C(Cl)=C(Cl)Cl)=C(/NC1CC1)Sc1ccccc1 | 80.3% (inactive) |
| CN1OC[C@@H]2CN(C(=O)C(C)(C)C)[C@H](c3cccc(Oc4ccccc4)c3)C[C@@H]21 | 81.6% (inactive) |
| COc1ccc(C2CC(=O)Oc3cc(OC)ccc32)cc1 (stereo not given) | 97% (inactive) |
| Cc1ccc(C(=O)C2=C(O)C(=O)N(c3ncccn3)C2c2ccc(F)cc2)o1 (stereo not given) | 98.4% (inactive) |
| O=C(O)/C=C/c1ccc(S(=O)(=O)N2CCN(CCN3C(=O)C4C5C=CC(C5)C4C3=O)CC2)cc1 (stereo not given) | 105% (inactive) |
| O=[N+]([O-])c1cc2ccccc2c(O)c1O | 105% (inactive) |
| O=S(=O)(O)c1cccc2c(N=Nc3ccc(O)c4ncccc34)cccc12 | 112% (inactive) |
| CN(CC(=O)Nc1ccccc1Cl)C(=O)Cn1cc(C(F)(F)F)cc(Cl)c1=O | 98.7% (inactive) |
| Cc1[nH]c(=O)nc(NN=Cc2ccc(Cl)cc2)c1C(=O)Nc1ccc(Cl)cc1 | 94.2% (inactive) |

| SMILES | viability |
| --- | --- |
| CC(=C/C(=O)O)/C=C/c1ccc(Cl)o1 | 104% (inactive) |
| COc1ccccc1C(=O)Nc1ccc(-c2nnc(SCC(=O)O)n2C)cc1 | 96.2% (inactive) |
| O=C(CSc1nnc(-c2ccco2)c(-c2ccco2)n1)Nc1ccccc1 | 80.2% (inactive) |
| O=[N+]([O-])c1ccc(-c2c[nH]c(=S)[nH]2)cc1 | 103% (inactive) |
| CCOc1ccc(/C=C2\NC(=S)NC2=O)cc1 | 96.2% (inactive) |
| COc1ccc(-c2cc(-c3ccco3)[nH]c(=O)c2C#N)cc1 | 101% (inactive) |
| CC1CCC/C(=C\Nc2ccc(C(=O)O)c(O)c2)C1=O (stereo not given) | 107% (inactive) |
| CCNC(=O)COC(=O)c1cc(-c2ccco2)nc2ccccc12 | 96.2% (inactive) |
| CN(C)[C@@H]1C(=O)C(C(=O)NCN2CCCC2)=C(O)[C@@]2(O)C(=O)C3=C(O)c4c(O)cccc4[C@@](C)(O)C3CC12 (stereo not given in full) | 88.8% (inactive) |
| Cc1cc(/C=C2\SC(=S)NC2=O)c(C)n1C | 83.5% (inactive) |
| COC(=O)Cc1ccc(NC(=S)NNC(=O)C2CC2)cc1 | 94.8% (inactive) |
| O=c1[nH][nH]c(=O)c2nc(Nc3ccccc3)ncc12 | 93.8% (inactive) |
| CCN(CC)c1ccc(C=Nc2ccc(N(C)C)cc2)c(O)c1 | 92.7% (inactive) |
| Cc1ccccc1NC(=O)Cc1nc(COC(=O)Cc2ccccc2F)cs1 | 110% (inactive) |
| CN(C)c1ccc(/C=C/C#N)cc1 | 84.6% (inactive) |
| CCCc1cc(=O)[nH]c(SCC(=O)c2c(C)[nH]c3ccccc23)n1 | 116% (inactive) |
| COc1ccc(NC(=O)CSc2nc3c(cc2C#N)CN(C)CC3)cc1 | 81.2% (inactive) |
| COc1ccc(NC2=NC(C)(CO)CS2)cc1 (stereo not given) | 105% (inactive) |
| COc1ccc(NC(=O)CCCSc2ccccc2)cc1 | 110% (inactive) |
| CCOC(=O)/C(=C\c1ccccc1)NC(=O)c1ccccc1 | 101% (inactive) |
| COc1ccc2cc(C3C(C#N)=C(N)OC(C)=C3C(C)=O)c(Cl)nc2c1 (stereo not given) | 96.4% (inactive) |
| Cc1ccc(C2C(C#N)=C(N)Oc3c2oc(CO)cc3=O)o1 (stereo not given) | 98.5% (inactive) |

| SMILES | viability |
| --- | --- |
| NS(=O)(=O)c1ccc(CCNC2CC(=O)N(Cc3ccccc3)C2=O)cc1 (stereo not given) | 101% (inactive) |
| CN(Cc1cn(C)nc1-c1cccc(Cl)c1)Cc1nccn1C | 97% (inactive) |
| Nc1cc(C(=O)O)ccc1N1CCCCC1 | 83.3% (inactive) |
| Nc1ccc(N2CCN(CCCCN3C(=O)C4CCCN4C3=O)CC2)cc1 (stereo not given) | 87.8% (inactive) |
| O=C(CN1C(=O)NC(c2ccc(F)cc2)C1=O)Nc1ccc2c(c1)OCCO2 (stereo not given) | 103% (inactive) |
| COc1cccc(NC(=O)N2CCN(c3nnnn3-c3ccccc3)CC2)c1 | 86.7% (inactive) |
| O=C(Cn1c(=O)oc2ccccc21)N1CCN(S(=O)(=O)c2ccccc2)CC1 | 98.3% (inactive) |
| CC(C)(C)c1ccc(NC(=S)NCc2cccnc2)cc1 | 103% (inactive) |
| O=S(=O)(c1ccc(OCC(O)CN2CCC(Cc3ccccc3)CC2)cc1)N1CCOCC1 (stereo not given) | 91.8% (inactive) |
| C/C(=N\NC(=O)c1cnccn1)c1ccc([N+](=O)[O-])cc1 | 107% (inactive) |
| N/C(=N\OC(=O)COc1ccc([N+](=O)[O-])cc1)c1cccnc1 | 109% (inactive) |
| O=C1CC(Nc2ccc(N3CCOCC3)cc2)C(=O)N1Cc1ccccc1 (stereo not given) | 111% (inactive) |
| Cc1cc(SCC2=NNC(=O)C2)c(Cl)cc1Cl | 104% (inactive) |
| CCCCc1nc2sc3c(=O)[nH]cnc3c2c2c1CCCC2 | 105% (inactive) |
| CC(C)Cc1nc2oc3c(NCC(C)O)ncnc3c2c2c1CCCC2 (stereo not given) | 85.5% (inactive) |
| CCCCc1cc(C(=O)Cc2ccccn2)c(O)cc1O | 90.9% (inactive) |
| COc1ccc(C(=O)OCC(=O)c2c(N)n(C)c(=O)n(C)c2=O)cc1OC | 87.8% (inactive) |
| NC(=O)C1Cc2ccccc2CN1C(=O)c1nn(Cc2ccccc2)c(=O)c2ccccc12 (stereo not given) | 97.3% (inactive) |
| Cc1cccc2nc(C(=O)Nc3cccc(C(=O)NC4CC4)c3)cn12 | 96.1% (inactive) |
| Cc1onc(-c2ccccc2)c1CNC(=O)C1COc2ccccc2O1 (stereo not given) | 81% (inactive) |
| O=C(O)Cc1ccc(N=Nc2c(O)c(C(=O)O)cc3ccccc23)cc1 | 120% (inactive) |
| Nc1cccc2cc(S(=O)(=O)O)ccc12 | 104% (inactive) |

| SMILES | viability |
| --- | --- |
| O=C1CC(N2CCOCC2)C(=O)N1c1ccc(Cl)cc1 (stereo not given) | 95.9% (inactive) |
| O=C(O)c1ccc2c(c1)C1C=CCC1C(c1ccncc1)N2 (stereo not given) | 95.9% (inactive) |
| S=C1NC2(CCCCCC2)N=C1c1ccccc1 | 124% (inactive) |
| CC(NC(=O)c1ccco1)C1CCCO1 (stereo not given) | 106% (inactive) |
| S=c1[nH]nc(Cn2nnc3ccccc32)n1-c1ccccc1 | 96.5% (inactive) |
| COc1cc(/C=C(\CC(=O)O)c2nc3ccccc3s2)cc(OC)c1O | 81.9% (inactive) |
| COc1ccccc1/C=C/C=C1N=C(/C=C/c2ccc(Cl)cc2)OC/1=O | 87.7% (inactive) |
| C/C=C/c1ccc(OCC(=O)N2CCc3cc(OC)c(OC)cc3C2)c(OC)c1 | 87.1% (inactive) |
| COc1cc(/C=N/NC(=O)c2ccc(NS(=O)(=O)c3cccs3)cc2)cc(OC)c1O | 93.2% (inactive) |
| CCc1ccccc1NC(=O)N1CCc2ccccc21 | 88.4% (inactive) |
| CCN1CNC(=S)N(CCc2ccccc2)C1 | 102% (inactive) |
| Cc1cc(C)n2nc(C(=O)OCC(=O)N(C)CC(=O)Nc3ccc(F)cc3)nc2n1 | 84.1% (inactive) |
| CCN1CCN(C(=O)CN(C)S(=O)(=O)c2ccc(OC)c(C)c2)CC1 | 87.7% (inactive) |
| CCOC(=O)CNC(=O)Cn1cnc2c(nnn2-c2ccc(F)cc2)c1=O | 97.2% (inactive) |
| COC/C=C/C1=CC2=CC(=O)C(C)(OC(=O)C3CCCC3)C(=O)C2=CO1 (stereo not given) | 100% (inactive) |
| Clc1ccccc1N=Nc1ccccn1 | 89.9% (inactive) |
| CCOC(=O)C1CCCC12Nc1cccc3cccc(c13)N2 (stereo not given) | 84.6% (inactive) |
| COc1cc(OC)c2c(c1O)OC(c1ccccc1)CC2=O (stereo not given) | 105% (inactive) |
| Cc1noc(C)c1COc1ccc(C(=O)OCC(=O)N2c3ccccc3NC(=O)C2(C)C)cc1 | 102% (inactive) |
| CCOc1ccc(NC(=O)C2CCCN(S(=O)(=O)c3c(C)nn(C)c3C)C2)cc1 (stereo not given) | 93% (inactive) |
| CC(=O)c1sc(C(=O)O)c(-c2ccco2)c1-c1ccco1 | 115% (inactive) |
| Cc1cc(CN2C(=O)c3ccccc3C2=O)cc(N2CCOCC2)c1 | 84% (inactive) |

| SMILES | viability |
| --- | --- |
| O=C(CCN1C(=O)c2ccccc2C1=O)NCc1ccco1 | 108% (inactive) |
| CCCC(=O)C1=C(N(C)c2ccccc2)CC(C)(C)CC1=O | 99.3% (inactive) |
| O=C(Nc1cccnc1)c1sc(Nc2ccccc2F)nc1-c1ccccc1 | 89% (inactive) |
| O=C(COc1ccccc1Cl)c1ccc[nH]1 | 94.5% (inactive) |
| C/C(=N\n1c(C)nc2ccccc2c1=O)c1ccc(C)o1 | 108% (inactive) |
| O=C(O)c1cc(N2N=C(C(F)(F)F)/C(=C/C=C/c3ccco3)C2=O)ccc1Cl | 99.9% (inactive) |
| O=C1NN(c2cccc(Br)c2)C(=O)/C1=C\c1ccccc1 | 93.1% (inactive) |
| O=C(O)C(Cc1ccccc1)N1C(=O)/C(=C/C=C/c2ccco2)SC1=S (stereo not given) | 106% (inactive) |
| O=C1/C(=C\c2ccco2)NC(=S)N1c1ccccc1 | 91.4% (inactive) |
| COC(=O)C1=C(C)N(Cc2ccccc2)C(=O)/C1=C\c1ccco1 | 90.4% (inactive) |
| COc1ccc(N=C2NC(=O)/C(=C\C=C\c3ccco3)S2)cc1 | 101% (inactive) |
| O=C(Nc1ccc(Cl)cc1)Nc1ccc(N2CCC(C(F)(F)F)CC2)nc1 | 97.4% (inactive) |
| CC1CC(C)CN(C(=O)CSCC(=O)O)C1 (stereo not given) | 96.8% (inactive) |
| Cn1c(C(=O)N[C@@H](C(=O)O)c2ccccc2)cc2cc(Cl)ccc21 | 98.7% (inactive) |
| C#Cc1ccc([C@H]2C=C(C(=O)N3CCOCC3)O[C@@H](OCc3ccc(CO)cc3)C2)cc1 | 98.9% (inactive) |
| Cc1cc(=O)n2nc(N3CCCC(C(=O)NC4CCC(C)CC4)C3)sc2n1 (stereo not given) | 91.6% (inactive) |
| O=C(O)Cc1cccc(=O)c(O)c1C(=O)O | 92.9% (inactive) |
| COc1cc(NC(=O)c2noc3c2CCC3)c(OC)cc1Cl | 85.2% (inactive) |
| CCOC(=O)C(=O)NCc1ccc(/C=C2/N=C(C)C(C(=O)OCC)=C2O)o1 | 101% (inactive) |
| CN(C)c1nc(OCCNC(=O)COc2ccc(Cl)cc2Cl)nc(N2CCOCC2)n1 | 95.2% (inactive) |
| CC(=O)c1ccc(-c2nnc(CCC(=O)N(C)Cc3c(C)nc4ccccn34)o2)s1 | 104% (inactive) |
| CC(=O)Nc1nnc(-c2c(-c3c(Cl)cccc3Cl)noc2C)o1 | 95.8% (inactive) |
